# Reference: PubChem BioAssay AID588334 (Broad Institute, 2011)
# The whole screen tested about 300,000 compounds, of which about 2,300 (0.77%) were called active.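 The calls were made as follows: active = mean activation of at least 80% with every replicate also reaching 80%; inconclusive = mean reaches 80% but some replicate falls short; inactive = the rest.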 This excerpt belongs to a sample that is enriched for actives.
# Assay: MITF-driven TRPM1 luciferase induction in melanoma cells – cell-based, SK-MEL-5, single point, primary screen (AID 588334);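 also: 0% = neutral control wells and 100% = parthenolide positive control wells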
# Settings: SK-MEL-5 TRPM1-promoter luciferase, 24 h; at 12.5 µM; active compounds read high; % of positive control, neutral wells = 0
row,Compound,activation
1,CCOc1ccc(Cn2nnc(C(=O)NCc3ccccc3)c2N)cc1,0.298% (inactive)
2,COc1cc2c(cc1CNC[C@H]1O[C@@H](n3cnc(C(N)=O)n3)[C@H](O)[C@@H]1O)OCO2,-7.21% (inactive)
3,CSc1ccccc1OCc1cc(C(=O)N2C[C@H]3CC[C@H]2C3)no1,91.7% (active)
4,O=C(Nc1ccccc1)c1ccc2c(c1)OCCCO2,24.5% (inactive)
5,C=CCNC(=O)/C=C/c1ccc(C(C)C)cc1,89.4% (active)
6,O=C(NC1=NCCS1)c1ccc(Cl)s1,121% (active)
7,CN[C@H](C(=O)NC[C@H]1O[C@@H](n2cnc3c(N)ncnc32)[C@H](O)[C@@H]1O)[C@@H](C)OCc1ccccc1,17% (inactive)
8,O=C(Nc1ccc2ccccc2c1[N+](=O)[O-])c1ccccc1,37.5% (inactive)
9,C=CC(COCc1ccccc1)N(CC(=O)OC)S(=O)(=O)c1cc(Br)ccc1OC (configuration not stated),-10.3% (inactive)
10,Cc1ccc(-c2csc(NC3OC(=O)c4ccccc43)n2)cc1 (configuration not stated),-32.1% (inactive)
11,COc1ccc(S(=O)(=O)N2CCc3ccccc32)cc1C(=O)Nc1cc(S(C)(=O)=O)ccc1Cl,-34% (inactive)
12,COc1ccc(-c2noc(CCC(=O)N3CCN(c4cccc(C)c4)CC3)n2)cc1,0.066% (inactive)
13,Nc1ccc(-c2nnc(-c3ccccc3)o2)cc1,27.8% (inactive)
14,Cc1ccc(C(=O)Nc2ccccc2-c2ccccc2)cc1S(=O)(=O)Nc1ccccc1,3.07% (inactive)
15,CCCCN(C(=O)c1cccc(N2C(=O)c3ccccc3C2=O)c1)c1c(N)n(CCCC)c(=O)[nH]c1=O,-1.35% (inactive)
16,COc1ccc2sc(-c3ccc(N(C)C)cc3)c(-c3ccc4cc[nH]c4c3)c2c1,102% (active)
17,COc1cc(C(=O)OCC(=O)NC23CC4CC(CC(C4)C2)C3)cc(OC)c1OC,-3.15% (inactive)
18,Cc1ccc(N/C=C/C(=O)c2ccccc2)cc1C,-1.56% (inactive)
19,COc1cc(C(=O)N2CCN(S(=O)(=O)c3ccc(C(C)C)cc3)CC2)ccc1OCC(=O)N1CCOCC1,-0.869% (inactive)
20,Cc1cc([N+](=O)[O-])ccc1NS(=O)(=O)c1ccccc1,6.15% (inactive)
21,CC(C)N(C(=O)[C@H]1C[C@H](CC(=O)NC(C)(C)C)C(=O)N2CCc3c([nH]c4ccc(Cl)cc34)[C@]12C)C(C)C,-26.3% (inactive)
22,CCCCNC1(C#N)CCN(Cc2ccccc2)CC1,0.419% (inactive)
23,COc1cccc(CC(=NO)c2cccc(OC)c2)c1,1.7% (inactive)
24,COc1ccccc1C(=O)Nc1ccc(C)c(S(=O)(=O)N2CCCCC2)c1,-6.44% (inactive)

row,Compound,activation
1,Cc1occc1C(=O)Nc1nnc(-c2ccncc2)s1,23% (inactive)
2,O=C(Nc1cccc(S(=O)(=O)N2CCCC2)c1)c1cncc(Br)c1,15.2% (inactive)
3,COc1cc(NC(=O)c2[nH]cnc2C(N)=O)cc(C(=O)Nc2cccc(C(F)(F)F)c2)c1,-88.9% (inactive)
4,CC(C=Cc1ccccc1)=NNS(=O)(=O)c1ccc([N+](=O)[O-])cc1,-13.6% (inactive)
5,FC(F)(F)c1ccnc(Oc2ccc(C3=NCCS3)cc2)c1,102% (active)
6,O=C(Nc1ccc(Cl)cn1)c1ccc2c(c1)OCCO2,5.88% (inactive)
7,O=C(CSc1nnc(-c2ccco2)n1-c1ccccc1)NCCc1ccccc1,-10.2% (inactive)
8,COc1cc(OC)cc(-c2sc3ccc(OC)cc3c2-c2ccc3cc[nH]c3c2)c1,7.42% (inactive)
9,Cc1c(CCC(=O)O)c(=O)oc2cc(OCc3ccc(Br)cc3)ccc12,-2.55% (inactive)
10,CCOc1ccc(C(=O)Nc2cccc(-c3ccc4nncn4n3)c2)cc1,52.8% (inactive)
11,COc1ccc(-c2nc3cc(C)ccn3c2NC2CCCCC2)cc1SC1CCCCC1,7.59% (inactive)
12,Cn1c(-c2ccc(C(F)(F)F)cc2)cc2onc(-c3ccccc3)c2c1=O,126% (active)
13,O=C(Nc1cccc(S(=O)(=O)N2CCCCC2)c1)c1cncc(Br)c1,-5.18% (inactive)
14,O=S(=O)(O)c1cc2onnc2c2ccccc12,-3.61% (inactive)
15,CSc1ncnc2c1ncn2CC(=O)C1CCC2C3CCC4=CC(=O)CCC4(C)C3CCC12C (configuration not stated),-44.7% (inactive)
16,COCCOC(=O)c1[nH]c2c(c1C)C(=O)CC(c1ccc(OC)cc1)C2 (configuration not stated),8.85% (inactive)
17,CCc1ccc(C(=O)COC(=O)c2ccco2)cc1,99.6% (active)
18,COc1ccc(CCNCc2c(-c3ccccc3)n(C)c3ccccc23)cc1,2.46% (inactive)
19,O=C1C[C@@H]2c3c(cccc3CN1Cc1ccccc1)C[C@@H](O)[C@H]2O,8.46% (inactive)
20,O=C(O)C1CCCCC1C(=O)Nc1ccc(Cl)cc1 (configuration not stated),20.2% (inactive)
21,O=C(Cc1ccc(Cl)cc1)c1ccccc1,89.3% (active)
22,Cc1cc(NC(=O)c2cc3ccccc3o2)no1,-6.37% (inactive)
23,COc1ccccc1-c1nnc(NC(=O)c2ccc3ncsc3c2)o1,-3.99% (inactive)
24,COc1ccc(S(=O)(=O)Nc2cccc3c2O[C@H](CN(C)S(=O)(=O)c2ccc(OC)cc2)[C@@H](C)CN([C@H](C)CO)C3=O)cc1,0.473% (inactive)

row,Compound,activation
1,O=C(NCc1ccc2c(c1)OCO2)c1ccc(Cl)s1,9.51% (inactive)
2,CC(=O)Nc1ccc(-c2csc(NC=C3C(=O)OC(C)(C)OC3=O)n2)cc1,8.13% (inactive)
3,CCCc1nc(SCC(=O)Nc2ccc(S(=O)(=O)N(C)C)cc2)c2ccccc2n1,-0.188% (inactive)
4,CC(C)c1ccc(/C=C/C(=O)NNC(=O)c2cccnc2)cc1,9.02% (inactive)
5,C/C(CC(=O)Nc1cccc(F)c1)=N\NC(=O)C(=O)NC1CCCCC1,-5.94% (inactive)
6,CC[C@]12c3[nH]c4cc(CCC(=O)N(C)C)ccc4c3CCN1C(=O)[C@@H](CC(=O)NCC13CC4CC(CC(C4)C1)C3)C[C@@H]2C(=O)N1CCN(C(=O)C2CC2)CC1,5.19% (inactive)
7,COC(=O)c1ccc(NCC(=O)c2ccccc2)cc1,146% (active)
8,Cc1ccc2cc(/C=N/Nc3ccc(C(=O)O)cc3)c(Cl)nc2c1,99.2% (active)
9,Clc1ccccc1SCc1nc2ccccc2[nH]1,98.6% (active)
10,COc1ccc(N2CCN(Cc3nnc(-c4ccccc4)o3)CC2)cc1,-2.12% (inactive)
11,Cc1nn(-c2ccc([N+](=O)[O-])cc2)c(N)c1-c1ccccc1,97.5% (active)
12,C=CCC[C@H](Cc1ccc(F)cc1)C(=O)OC[C@@H](NC(=O)[C@@H](CC=C)CC(=O)N[C@H](CO)Cc1ccccc1)C(C)(C)C,-0.905% (inactive)
13,O=c1[nH]c2c(c(=O)n1-c1ccccc1)CCO2,1.65% (inactive)
14,CC(=O)c1sc(NC(=O)CCCOc2ccccc2C)nc1C,-1.04% (inactive)
15,O=[N+]([O-])c1ccc(COc2ccccc2CN2CCOCC2)cc1,-8.16% (inactive)
16,O=C(COC(=O)c1ccc2c(c1)OCCO2)NCc1ccccc1Cl,4.3% (inactive)
17,C=CCn1c(SCc2c(C)noc2C)nc2sc3c(c2c1=O)CCC(C)C3 (configuration not stated),-11.8% (inactive)
18,O=C(CNC(=O)c1cc(S(=O)(=O)N2CCOCC2)ccc1N1CCCC1)Nc1ccc(F)c(F)c1,-3.17% (inactive)
19,CC1C(C)N(C(=O)CCl)c2ccccc2N1C(=O)CCl (configuration not stated),-89.8% (inactive)
20,O=C(NNC(=S)NC1CCCCC1)c1ccccc1Cl,9.14% (inactive)
21,Cc1ccc(-c2noc(C3CCCN(C(=O)c4cccc(Cl)c4)C3)n2)o1 (configuration not stated),102% (active)
22,C/C(=C\C(=O)c1cccnc1)Nc1ccc(C)c(C)c1,104% (active)
23,NC(=O)c1ccc(N2CCCC2)nc1,-7.45% (inactive)
24,CCOC(=O)C(C)n1cnc2sc(C)c(C)c2c1=O (configuration not stated),2.04% (inactive)
